From PubChem BioAssay

How the values were obtained:
[1] = biological target: Tumor necrosis factor receptor superfamily member 10B (Homo sapiens) (UniProt O14763); test: viability loss of caspase-8 NB7 cells with TRAIL – with/without TRAIL, luminescence panel, confirmation (AID 651596); conditions: NB7 neuroblastoma + caspase-8, TRAIL sensitization, NB7 Caspase-8, with TRAIL, mean of runs, at 10 µM, stronger effect = higher value
[2] = as above; conditions: NB7 neuroblastoma + caspase-8, without TRAIL, NB7 Caspase-8, without TRAIL, mean of runs, at 10 µM

Chain of Tumor necrosis factor receptor superfamily member 10B (Homo sapiens) (O14763 whole entry, looked up): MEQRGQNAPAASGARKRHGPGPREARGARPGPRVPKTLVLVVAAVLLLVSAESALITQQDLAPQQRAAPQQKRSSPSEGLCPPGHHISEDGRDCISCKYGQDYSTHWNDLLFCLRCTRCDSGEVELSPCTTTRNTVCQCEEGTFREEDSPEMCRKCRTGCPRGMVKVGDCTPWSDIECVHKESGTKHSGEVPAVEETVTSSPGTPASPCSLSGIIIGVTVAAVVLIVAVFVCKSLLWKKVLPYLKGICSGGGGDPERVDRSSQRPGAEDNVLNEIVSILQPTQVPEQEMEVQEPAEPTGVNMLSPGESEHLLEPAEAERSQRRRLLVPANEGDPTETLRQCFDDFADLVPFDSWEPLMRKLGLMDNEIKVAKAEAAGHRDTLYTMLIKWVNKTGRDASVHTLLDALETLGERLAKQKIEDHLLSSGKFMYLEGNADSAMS

| SMILES | activity [1] [%] | activity [2] [%] |
| --- | --- | --- |
| CC1CCC(C(C)C)C(OC(=O)Cn2c(-c3ccc(Cl)cc3)[n+](C)c3ccccc32)C1 (centres undefined) | 76.7 | 62 |
| O=C(Nc1ccc(NC(=O)c2ccco2)nc1)c1ccco1 | 71.2 | 61.5 |
| Cc1ccc(/C=C(\C#N)c2nc3ccccc3[nH]2)s1 | 69.8 | 72 |
| Cc1nc(-c2ccc(NC(=O)c3ccc(Br)o3)cc2)cs1 | 68.5 | 67.5 |
| CCCCc1ccc(NC(=O)c2cnccn2)cc1 | 53.3 | 45.1 |
| CCC1CCCCN1c1ccc([N+](=O)[O-])cc1/C=N/NC(=O)Cn1c2ccccc2c(=O)c2ccccc21 (centres undefined) | 60.3 | 66.7 |
| COc1ccc(-c2cc(C(=O)N3CCCC3)no2)cc1 | 64.9 | 59.8 |
| Cc1cccc(NC2=NC(C)(C)N=C(N)N2)c1 | 82.5 | 83.2 |
| Cc1cc(N/N=C/c2ccccc2Cl)nc(NCc2ccccc2)n1 | 37.5 | 34.1 |
| Cc1ccc(C(C#N)=Cc2ccc3c(c2)OCO3)cc1 | 68.5 | 65.2 |
| Cc1nn(-c2ccccc2)c(Cl)c1CN(C(=O)CCl)c1ccc(Cl)cc1 | 99.3 | 99.6 |
| COC(=O)c1c(-c2ccccc2)csc1NC1=NS(=O)(=O)c2ccccc21 | 74.7 | 73.3 |
| CC(O)CC(=O)OC[C@]12CC[C@H]3[C@@](C)(CC[C@H]4C(C)(C)CCC[C@]34C)[C@@H]1CC(C1=CC(=O)OC1O)O2 (some centres undefined) | 87.1 | 93 |
| O=c1c2ccccc2oc2ccc(-c3ccc4cc[nH]c4c3)cc12 | 36.5 | 35.8 |
| O=C(/C=C\Nc1ccccn1)c1ccc(Cl)cc1 | 77.2 | 63.3 |
| O=C(NCCc1cccc(Cl)c1)c1ccc2c(c1)OCO2 | 47.7 | 39.4 |

| SMILES | activity [1] [%] | activity [2] [%] |
| --- | --- | --- |
| O=C(Nc1ncc(Cc2ccccc2)s1)c1cccs1 | 74.1 | 75 |
| CCc1c(C)[nH]c2c(C)cccc2c1=O | 56.4 | 64.3 |
| CC(=O)c1ccc(NC(=O)Nc2ccccc2)cc1 | 65.2 | 68.3 |
| CC(C)c1ccc(/C=N/NC(=O)c2c(Cl)cnn2C)cc1 | 80.1 | 71.3 |
| CC(=O)Nc1ccc(NC(=O)CSc2nnc(NC(=O)c3ccccc3F)s2)cc1 | 69.5 | 63.9 |
| COc1ccc(/C=N/Nc2cc(C)nc(-n3nc(C)cc3C)n2)c(OC)c1 | 6.72 | 12.9 |
| COC(=O)c1ccc2nc(-c3cccc(N)c3)cn2c1 | 74.5 | 67.8 |
| C=Cc1ccc(Cn2c(C)c(C(=O)NCc3ccc(Cl)c(Cl)c3)sc2=O)cc1 | 91.2 | 68 |
| Nc1nn2cc(-c3ccccc3)nc2c2ccccc12 | 54.7 | 53.4 |
| CN(c1ccccc1)S(=O)(=O)c1ccc(NC(=O)c2nc(S(C)(=O)=O)ncc2Cl)cc1 | 80.7 | 99.3 |
| Cc1cc(-c2csc3nc[nH]c(=S)c23)cc(C)c1C | 79.3 | 74.9 |
| Cc1ccc(CS(=O)(=O)c2ncc(Cl)c(C(=O)Nc3ccc(OC(F)F)cc3)n2)cc1 | 5.62 | -6.55 |
| COc1ccccc1C(CNc1ccc(S(=O)(=O)N2CCCC2)cc1[N+](=O)[O-])N(C)C (centres undefined) | 52.1 | 55.8 |
| COc1ccc(C(=O)/C=C2\C(=O)Nc3ccc(Br)cc32)cc1 | 49.3 | 77.4 |
| CCOc1ccc(OCc2cccc(C(=O)N3CCOCC3)c2)cc1 | 58.8 | 55.5 |
| CC1CCC(C(C)C)C(OC(=O)Cn2c(-c3ccccc3)[n+](C)c3ccccc32)C1 (centres undefined) | 70.2 | 61.2 |
